PAD4 FP inh: human PAD4 inhibitors, primary screen, biochemical, fluorescence polarization, 1536-well format; recombinant PAD4, RCA probe fluorescence polarization; inhibition, % at 6.36 µM; 330,000 tested, 0.41% active; AID 485272, 2010;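 active = percent inhibition above a cutoff equal to the mean of all tested compounds plus 3 SD, cut at about 15% in these data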;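 note: 0% = PAD4 with RCA probe and DMSO and 100% = probe without PAD4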
Target sequence (Q9UM07 whole entry, looked up): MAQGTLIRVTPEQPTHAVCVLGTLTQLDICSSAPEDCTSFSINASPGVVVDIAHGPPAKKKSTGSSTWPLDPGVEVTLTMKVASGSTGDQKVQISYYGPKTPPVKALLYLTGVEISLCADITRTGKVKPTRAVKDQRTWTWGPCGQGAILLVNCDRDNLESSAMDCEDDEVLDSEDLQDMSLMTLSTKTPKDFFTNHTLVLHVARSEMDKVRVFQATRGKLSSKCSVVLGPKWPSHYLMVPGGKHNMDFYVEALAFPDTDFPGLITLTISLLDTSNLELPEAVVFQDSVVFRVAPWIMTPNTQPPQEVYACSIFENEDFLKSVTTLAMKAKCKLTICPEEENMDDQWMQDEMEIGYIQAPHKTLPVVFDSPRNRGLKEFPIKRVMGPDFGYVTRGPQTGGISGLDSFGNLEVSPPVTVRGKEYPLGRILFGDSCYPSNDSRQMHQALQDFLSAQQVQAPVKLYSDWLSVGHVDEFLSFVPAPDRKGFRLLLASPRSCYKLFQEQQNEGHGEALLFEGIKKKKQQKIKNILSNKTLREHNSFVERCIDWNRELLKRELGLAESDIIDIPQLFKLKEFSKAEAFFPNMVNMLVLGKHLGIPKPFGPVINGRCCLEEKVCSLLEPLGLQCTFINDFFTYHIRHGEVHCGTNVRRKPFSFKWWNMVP
PME-1 inh: PME-1 inhibitors via competitive probe labeling, primary screen, biochemical, fluorescence polarization, FP-Rh probe, HTS; recombinant PME-1; inhibition, % at 5.9 µM; 320,000 tested, 0.53% active; AID 2130, 2009;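 active = inhibition above the campaign mean of all compounds plus 3 SD, cut at about 26% in these data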;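 note: competitive labeling of PME-1 active site by serine hydrolase directed probe; 0% = PME-1 with DMSO and 100% = wells lacking PME-1 enzyme; inhibitors block probe labeling so polarization falls and inhibition rises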
TCR-CD3 inh: inhibitors of human TCR-CD3 interaction, primary screen, biochemical, fluorescence, TAMRA-labeled TCR probe; T-cell receptor (TCR); 360,000 tested, 0.37% active; inhibition, % at 9.4 µM; in the data active = inhibition above about 19%;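 note: recombinant mutant TCR 2C K166C tagged with TAMRA read by polarization; 0% = receptor in buffer alone and 100% = receptor with positive control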
SIAE primary: human SIAE inhibitors, primary screen, biochemical, fluorescence polarization, FP-Rh probe, 1536-well HTS | Sialate O-acetylesterase (Homo sapiens), Q9HAT2 | SIAE FP-Rh probe binding | inhibition, % at 9.66 µM | 370,000 tested, 0.69% active | AID 1053197, 2014;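 active = inhibition above a cutoff: mean of compounds within the control limits plus 3 SD of those, cut at about 17% in these data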;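 note: 0% = plate median of compound wells and 100% = probe without SIAE protein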
PRMT1 FP inh: PRMT1 methyltransferase inhibitors, primary screen, biochemical, fluorescence polarization | 370,000 tested, 1.3% active | Protein arginine N-methyltransferase 1 (Homo sapiens), Q99873 | inhibition, % at 2.79 µM | recombinant PRMT1, activity-based probe fluorescence polarization;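 active = inhibition above about 21% made by adding two undisclosed values, limit read from the data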
Fam108B counter: mouse Fam108B serine hydrolase inhibitors, primary screen, counter-screen for RBBP9 inhibitor project, biochemical, fluorescence polarization; recombinant Fam108B, FP-Rh probe fluorescence polarization; inhibition, % at 9.51 µM; 300,000 tested, 0.33% active;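 active = inhibition above the screen mean inhibition plus 3 SD, computed separately per campaign, cut at about 18% in these data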;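 note: inhibitors lower polarization as less probe binds the enzyme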
SIAE inh conf: human SIAE inhibitors, retest, confirmation, biochemical, fluorescence polarization, FP-Rh probe, triplicate; shares compounds with SIAE primary; SIAE FP-Rh activity-based probe; inhibition, % at 9.66 µM; 2,300 tested, 13% active; AID 1117263, 2014;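 active = mean inhibition of the replicates above the hit cutoff set in the primary screen, cut at about 17% in these data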;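 note: 0% = SIAE with DMSO and probe and 100% = probe without SIAE; inhibitors lower polarization as more probe stays unbound to SIAE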
An asterisk follows results filed as active; nt = no result given. Rows were chosen to be rich in hits. Some 2.6% of all compounds tested hit in one or more screens of this group.

SMILES | PAD4 FP inh | PME-1 inh | TCR-CD3 inh | SIAE primary | PRMT1 FP inh | Fam108B counter | SIAE inh conf
CC(C)CN1C(=O)[C@]2(CC(=O)N(C)C2c2ccccc2)c2cc(-n3cc(CN(C)C)nn3)ccc21 (some centres undefined) | nt | nt | nt | 18* | -2 | nt | 5
CCOc1cc(N(CC)CC)ccc1/C=C(/C#N)c1nc2ccccc2[nH]1 | -3 | 30* | -7 | 27* | 12 | 8 | 6
O=C(NCC1CCCCC1)c1cc(S(=O)(=O)N2CCOCC2)ccc1F | 2 | -1 | -3 | 79* | 2 | nt | -2
CS(=O)(=O)N(CC(=O)N1CCN(Cc2ccccc2)CC1)c1ccccc1Br | 2 | -3 | -3 | 19* | 1 | 1 | 6
Cc1cc(Nc2ccccc2)n(-c2ccc(C(=O)O)cc2)n1 | 0 | 2 | 4 | 23* | -1 | -2 | -4
O=C(NCCc1c[nH]c2ccccc12)OCc1cn(Cc2ccccc2C(F)(F)F)nn1 | nt | nt | nt | 2 | 0 | nt | nt
CN(Cc1ccccc1)C(=O)OCc1cn(Cc2ccc(F)cc2F)nn1 | nt | nt | nt | 8 | -1 | nt | nt
COc1ccc(CN2CCC(CNC(=O)NCc3ccccc3)CC2)cc1 | nt | nt | nt | -6 | 7 | nt | nt
Cc1ccc(N=C2NC(=O)CS2)cc1 | 1 | -1 | 3 | -1 | 1 | 2 | nt
CCCCC1=CC2=C(c3ccco3)C(=O)C(C)(OC(=O)c3ccc(OC)cc3)C(=O)C2=CN1CCOC (centres undefined) | 1 | 11 | -2 | 6 | 5 | 2 | nt
COc1ccc(C(=O)Nc2c(N)nc(SCC(=O)Nc3ccc(NC(C)=O)cc3)[nH]c2=O)cc1OC | 1 | -2 | 1 | 18* | 1 | 0 | -5
CC1=NN(c2ccccc2)C(=O)/C1=C\c1cn(-c2ccccc2)nc1C | -3 | 0 | -1 | 5 | -1 | 0 | nt
N#CC(=C1C=C(Br)C(=NO)C=C1Cl)c1cccc2ccccc12 | nt | nt | 0 | 18* | -7 | nt | 13
CC(=O)c1c(C)[nH]c(C(=O)NCc2ccccc2)c1C | -2 | 2 | 3 | 26* | -2 | 0 | -1
COc1ccc(Nc2nc(N)c([N+](=O)[O-])c(NCc3ccccc3)n2)cc1 | -3 | 13 | 3 | 24* | -9 | 3 | 5
CC1CCN(S(=O)(=O)c2ccc(F)c(C(=O)O)c2)CC1 | -12 | 3 | -1 | 24* | 1 | 7 | 1
CCCCCCCCNC(=O)C1CSCCS(=O)(=O)N1Cc1ccc(F)cc1 (centres undefined) | nt | nt | nt | -7 | 1 | nt | nt
Cc1nc2c(C)cccc2cc1C(=O)N/N=C/c1cccnc1 | -6 | 0 | 1 | 18* | -4 | 0 | 2
CC(=O)Nc1cccc(C(=O)N/N=C/c2ccc(F)cc2)c1 | -1 | 2 | -2 | -11 | 1 | 2 | nt
CC1CC(C)(C)CC2(C1)NC(=O)N(CC(=O)N(C)Cc1nc3ccccc3c(=O)[nH]1)C2=O (centres undefined) | -1 | 0 | 9 | 19* | 1 | nt | -3
CCOC(=O)[C@]12CCCC=C1N(CCCOC)C(=O)[C@@H]2CC(=O)NCc1ccc(OC)c(OC)c1 | nt | nt | nt | 2 | 2 | nt | nt
Cn1c(CNc2ccc(Cl)cc2)nc2ccccc21 | -2 | -2 | 5 | -6 | 1 | -4 | nt
O=C(O)CCc1nn2c3ccccc3n(CC(=O)O)c2nc1=O | -6 | -4 | 2 | 30* | 0 | 4 | -2
O=c1c2ccccc2nc(-c2ccco2)n1/N=C/c1ccccc1O | 2 | 3 | 2 | -6 | 3 | 4 | nt
COc1cccc(-c2ccc(CC[C@H]3O[C@H]4CC[C@@H](CO)O[C@H]4C[C@H]3NC(=O)c3cnccn3)cc2)c1 | nt | nt | nt | -4 | -2 | nt | nt
SMILES | PAD4 FP inh | PME-1 inh | TCR-CD3 inh | SIAE primary | PRMT1 FP inh | Fam108B counter | SIAE inh conf
O=C(C1CCCN1S(=O)(=O)c1ccc(Cl)s1)N1CCc2ccccc2C1 (centres undefined) | nt | nt | nt | 7 | 4 | nt | nt
O=C(Nc1ccc(F)cc1)N1CCCCCC1 | -3 | 8 | -4 | 18* | -1 | -1 | -2
C/C(=N\NC(=S)NC(C)C)c1cccc([N+](=O)[O-])c1 | 0 | 3 | 7 | 20* | -1 | -3 | -1
CCOC(=O)C1=C(C)OC(N)=C(C#N)C1c1cc(SCC)oc1C (centres undefined) | 1 | 2 | 8 | 19* | -1 | -1 | -8
CCOC(=O)C1=C(C)NC(=S)NC1c1ccco1 (centres undefined) | 4 | -1 | 4 | -2 | 20 | 2 | nt
CCCCCCC/C=C(\C)[C@@H](O)[C@@H](C)C(=O)N1CCC[C@@H]1C(=O)O[C@H](C(=O)O[C@@H](C)C(=O)O)[C@@H](C)CC | nt | nt | nt | 7 | 4 | nt | nt
COc1ccc(NC(=O)CC2C(=O)N(C)C(=S)N2Cc2ccco2)cc1 (centres undefined) | -10 | 1 | 10 | 20* | 0 | 4 | 4
Oc1oc(-c2ccco2)nc1C=Nc1ccccc1 | -2 | 8 | -1 | 6 | -1 | 13 | nt
COc1cc(CNc2ccc3[nH]c(=O)[nH]c3c2)cc(Br)c1OCc1ccccc1F | nt | nt | -1 | 21* | 12 | nt | 13
COC(=O)C1CN(Cc2ccc(OC)cc2)CCS(=O)(=O)N1Cc1ccc(F)cc1 (centres undefined) | nt | nt | nt | 4 | -2 | nt | nt
C[C@H](c1ccccc1)N1C[C@@H](COCc2ccccc2)Oc2cc(N3CC[C@@H](N(C)C)C3)ccc2S1(=O)=O | nt | nt | 8 | 18* | -2 | nt | 11
Cc1c(CN2CCCC(C)C2)c(O)n(CCO)c(=O)c1C#N (centres undefined) | 5 | -1 | -6 | -6 | 8 | -4 | nt
O=C(Cn1nnc(-c2ccc(N3CCOCC3)cc2)n1)c1ccccc1 | nt | nt | nt | 0 | -2 | nt | nt
c1cc(-c2ccsc2)n2ccnc2c1 | nt | nt | -2 | 1 | 2 | nt | nt
CCC[C@H]1[C@@H](OC(=O)NCc2ccccc2)CC[C@@]23CCCN2C(=O)CCC[C@@H]13 | nt | nt | nt | 9 | 7 | nt | nt
CN(C)c1cccc(CNC(=O)c2csc([C@@H]3O[C@H](CO)[C@H](O)[C@H](O)[C@H]3O)n2)c1 | nt | nt | 1 | 20* | -4 | nt | 6
Nc1c(C(=O)NCc2ccccc2)sc2nc(N3CCOCC3)c3c(c12)CCCC3 | 0 | 5 | -3 | 19* | 6 | 8 | 5
O=C1N=c2ccccc2=C1c1sc(=S)n(-c2ccc(O)cc2)c1O | -3 | -5 | 3 | 22* | 17 | 7 | 6

Screening results as filed in PubChem.
